These results are taken from PubChem BioAssay (EPA / NIEHS).

Each structure is given as a SMILES string. Values joined by “and” are separate entries in the source; they are usually repeats but may differ in a detail not shown here. Identical values can stand only once. Active and inactive are the calls of the source. Rule for the calls: active = hit-call score of the fitted dose curve at least 0.9, where 1 is the maximum; inactive = score below 0.9.

Read-out in the first experiment: not listed separately
The experiment can be described thus: BSK_LPS_SRB: Viability Assessment in the BioMAP Diversity Plus: LPS Assay (AID 2283079).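 Note: total protein by sulforhodamine B absorbance as a cytotoxicity measure; measured one day after compound addition; fitted in both directions against DMSO so loss or gain of signal counts.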 The conditions noted are these: primary human HUVEC with PBMC. A digest of the protocol: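 Human umbilical vein endothelial cells co-cultured with PBMC (LPS system) were dosed for 24 h. Total protein was stained with 0.1% sulforhodamine B after 10% TCA fixation, read at 560 nm, and fitted bidirectionally against DMSO baseline.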
As for `O=c1c2ccccc2oc2ccccc12`, the outcome was inactive.

`COCc1c(C(C)C)nc(C(C)C)c(/C=C/[C@@H](O)C[C@@H](O)CC(=O)O)c1-c1ccc(F)cc1`: the AC50 (usually the concentration at which the activity in the assay is half-maximal) is 0.023 µM (active).

On to `O=Nc1ccc(O)cc1`, for which the result was inactive.

Consider `N#[N+]c1ccc2c(S(=O)(=O)[O-])cccc2c1O`, for which the result was inactive.

For the compound `C#CC1(O)CC[C@H]2[C@@H]3CCC4=CCCC[C@@H]4[C@H]3CC[C@@]21C` (some centres not stated), the half-maximal activity concentration (AC50) was 20 µM (active).

On to `O=C(Cl)c1cc(C(=O)Cl)cc(C(=O)Cl)c1`, for which the AC50 is 30.5 µM (active).

As for `CC(C)C(=O)C(C)C`, the outcome was inactive.

Consider `C=CC(=O)OCC(Br)CBr` (configuration not stated), for which the half-maximal activity concentration (AC50) is 31 µM (active).

Consider `CCOC(=O)c1ccccc1C(=C1C=C(Br)C(=O)C(Br)=C1)c1cc(Br)c(O)c(Br)c1`, for which the AC50 is 20.6 µM (active) and 23.2 µM (active).

On to `c1ccc2c(c1)ccc1ncccc12`, for which the half-maximal activity concentration (AC50) was 20 µM (active).

Take `CCCCC(CC)COC(=O)c1ccccc1O` (configuration not stated): the outcome was inactive.

`CCCCCCCCCCCCCCCC[N+](C)(C)CC`: the AC50 was 1.62 µM (active).

Turning to `COc1ccc2nc(N)sc2c1`, the outcome was inactive.

In the case of `CC(C)(c1cc(Br)c(OCCO)c(Br)c1)c1cc(Br)c(OCCO)c(Br)c1`, the AC50 was 16.2 µM (active).

On to `CCCCC/C=C\C/C=C\CCCCCCCC(=O)OC`, for which the outcome was inactive.

For the compound `Nc1ccc(N)c(Cl)c1`, the AC50 is 25.9 µM (active) and 32.6 µM (active).

Consider `CC1OC1C1CCC2(C)OC2C1` (configuration not stated), for which the result was inactive.

As to `C=C[Si](OC(C)=O)(OC(C)=O)OC(C)=O`, the outcome was inactive.

In the case of `S=C(NC1CCCCC1)NC1CCCCC1`, the result was inactive.

Regarding `C/C=C\C/C=C/CCCCCCCCOC(C)=O`, the result was inactive.

As to `CCCCC(CC)COCC1CO1` (configuration not stated), the outcome was inactive.

As to `CCO[Si](CCCN=C=O)(OCC)OCC`, the result was inactive.

Take `CO[Si](OC)(OC)c1ccccc1`: the result was inactive.

Consider `CCCCNc1ccc(NCCCC)c2c1C(=O)c1ccccc1C2=O`, for which the result was inactive.

For `CCO[Si](C)(OCC)OCC`, the outcome was inactive.

For the compound `O=C1CCCN1CCO`, the result was inactive.

For the compound `CN1C(=O)N(C)C(O)C1O` (configuration not stated), the result was inactive.

Take `C=CCOc1c(Br)cc(Br)cc1Br`: the outcome was inactive.

For the compound `CCCCCCCCc1ccc(Nc2ccc(CCCCCCCC)cc2)cc1`, the result was inactive.

For the compound `O=C(c1ccc(O)cc1)c1ccc(O)cc1O`, the result was inactive.

Turning to `CCOc1nc(F)cc2nc(S(=O)(=O)Nc3c(Cl)cccc3C(=O)OC)nn12`, the result was inactive.

As for `C=CC=CC=CCCCCC`, the outcome was inactive.

Take `c1ccc(-c2ccccn2)nc1`: the outcome was inactive.

Regarding `C=CCOCC(O)CCl` (configuration not stated), the result was inactive.

Take `c1ccc2c(c1)ccc1cc3c(ccc4ccccc43)cc12`: the result was inactive.

Regarding `O=C(Nc1ccccc1SSc1ccccc1NC(=O)c1ccccc1)c1ccccc1`, the half-maximal activity concentration (AC50) was 5.31 µM (active).

Read-out in the next experiment: Interleukin-1 alpha (IL1a), IL1A (gene 3552)
The experiment can be described thus: BSK_LPS_IL1a: BioMAP Diversity Plus: LPS Assay for Interleukin-1 alpha (IL1a) Biomarker Activity (AID 2283080). The following applies: primary human HUVEC with PBMC; actives raise or lower the signal. A digest of the protocol:
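Human umbilical vein endothelial cells co-cultured with peripheral blood mononuclear cells were LPS-stimulated and exposed to test chemicals for 24 h. IL-1 alpha was quantified by ELISA, with bidirectional curve fitting against DMSO as the negative control and baseline.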
Take `O=c1c2ccccc2oc2ccccc12`: the result was inactive.

Regarding `COCc1c(C(C)C)nc(C(C)C)c(/C=C/[C@@H](O)C[C@@H](O)CC(=O)O)c1-c1ccc(F)cc1`, the concentration at half-maximal activity (AC50) was 0.00777 µM (active).

Consider `O=Nc1ccc(O)cc1`, for which the result was inactive.

For `N#[N+]c1ccc2c(S(=O)(=O)[O-])cccc2c1O`, the outcome was inactive.

In the case of `C#CC1(O)CC[C@H]2[C@@H]3CCC4=CCCC[C@@H]4[C@H]3CC[C@@]21C` (some centres not stated), the AC50 is 29.6 µM (active).

On to `O=C(Cl)c1cc(C(=O)Cl)cc(C(=O)Cl)c1`, for which the AC50 was 31 µM (active).

As to `CC(C)C(=O)C(C)C`, the outcome was inactive.

`C=CC(=O)OCC(Br)CBr` (configuration not stated): the concentration at half-maximal activity (AC50) was 18.3 µM (active).

Regarding `CCOC(=O)c1ccccc1C(=C1C=C(Br)C(=O)C(Br)=C1)c1cc(Br)c(O)c(Br)c1`, the AC50 is 17.8 µM (active) and 14.7 µM (active).

Take `c1ccc2c(c1)ccc1ncccc12`: the AC50 is 20 µM (active).

As for `CCCCC(CC)COC(=O)c1ccccc1O` (configuration not stated), the result was inactive.

Consider `CCCCCCCCCCCCCCCC[N+](C)(C)CC`, for which the half-maximal activity concentration (AC50) is 1.42 µM (active).

On to `COc1ccc2nc(N)sc2c1`, for which the result was inactive.

Consider `CC(C)(c1cc(Br)c(OCCO)c(Br)c1)c1cc(Br)c(OCCO)c(Br)c1`, for which the result was inactive.

In the case of `CCCCC/C=C\C/C=C\CCCCCCCC(=O)OC`, the concentration at half-maximal activity (AC50) is 31.8 µM (active).

With `Nc1ccc(N)c(Cl)c1`, the half-maximal activity concentration (AC50) was 4.62 µM (active) and 33.4 µM (active).

With `CC1OC1C1CCC2(C)OC2C1` (configuration not stated), the outcome was inactive.

Consider `C=C[Si](OC(C)=O)(OC(C)=O)OC(C)=O`, for which the outcome was inactive.

In the case of `S=C(NC1CCCCC1)NC1CCCCC1`, the outcome was inactive.

For the compound `C/C=C\C/C=C/CCCCCCCCOC(C)=O`, the AC50 is 35.1 µM (active).

On to `CCCCC(CC)COCC1CO1` (configuration not stated), for which the outcome was inactive.

As to `CCO[Si](CCCN=C=O)(OCC)OCC`, the result was inactive.

On to `CO[Si](OC)(OC)c1ccccc1`, for which the outcome was inactive.

For the compound `CCCCNc1ccc(NCCCC)c2c1C(=O)c1ccccc1C2=O`, the outcome was inactive.

On to `CCO[Si](C)(OCC)OCC`, for which the result was inactive.

`O=C1CCCN1CCO`: the result was inactive.

As to `CN1C(=O)N(C)C(O)C1O` (configuration not stated), the outcome was inactive.

For the compound `C=CCOc1c(Br)cc(Br)cc1Br`, the result was inactive.

Consider `CCCCCCCCc1ccc(Nc2ccc(CCCCCCCC)cc2)cc1`, for which the outcome was inactive.

As for `O=C(c1ccc(O)cc1)c1ccc(O)cc1O`, the outcome was inactive.

On to `CCOc1nc(F)cc2nc(S(=O)(=O)Nc3c(Cl)cccc3C(=O)OC)nn12`, for which the outcome was inactive.

`C=CC=CC=CCCCCC`: the outcome was inactive.

`c1ccc(-c2ccccn2)nc1`: the outcome was inactive.

On to `C=CCOCC(O)CCl` (configuration not stated), for which the outcome was inactive.

As for `c1ccc2c(c1)ccc1cc3c(ccc4ccccc43)cc12`, the outcome was inactive.

`O=C(Nc1ccccc1SSc1ccccc1NC(=O)c1ccccc1)c1ccccc1`: the AC50 was 2.65 µM (active).
